Holding throughout (test): DAPPL (digital affinity profiling via proximity ligation, sequencing); 10 mM Tris-HCl pH 7.5, 50 mM NaCl, 1 mM DTT, 4% glycerol, room temperature, 30 min; GST-TFs on glutathione beads, 16-mer random dsDNA library, 0.1% formaldehyde crosslink after washing; high values mean tight binding
Assay [1] concerns the target T1, FEV (Homo sapiens, UniProt Q99581 1-238).
T1 sequence: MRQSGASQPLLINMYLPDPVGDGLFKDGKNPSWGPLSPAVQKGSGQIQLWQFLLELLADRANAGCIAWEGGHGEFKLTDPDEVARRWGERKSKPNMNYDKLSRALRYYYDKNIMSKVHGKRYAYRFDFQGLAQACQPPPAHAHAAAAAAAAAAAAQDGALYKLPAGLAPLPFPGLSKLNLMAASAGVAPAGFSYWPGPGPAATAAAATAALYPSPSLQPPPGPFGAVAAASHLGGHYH
The note with it: protein: recombinant; tags: N-terminal GST; dsDNA, one strand shown. In short, it runs like this: (§1)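 A tag-only sample was pooled with DNA-barcoded human transcription factors that had been expressed in yeast as GST fusions and captured on glutathione beads. The pools were incubated for 30 min at room temperature with 200 nmole of a random double-stranded 16-mer DNA library in Tris/NaCl/DTT/glycerol buffer, then washed, crosslinked with 0.1% formaldehyde, proximity-ligated (BsaI/T4 ligase, 1 h, 37 °C), PCR-amplified and sequenced on an Illumina NextSeq500. Binding signal is each hexamer's read frequency for a factor divided by its frequency for the tag-only sample.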

The target of assay [2] is ETV5 (Homo sapiens, UniProt P41161 1-510). The note with it: protein: recombinant; tags: N-terminal GST; dsDNA, one strand shown. Summed up: as §1
Sequence of ETV5 (P41161 whole entry): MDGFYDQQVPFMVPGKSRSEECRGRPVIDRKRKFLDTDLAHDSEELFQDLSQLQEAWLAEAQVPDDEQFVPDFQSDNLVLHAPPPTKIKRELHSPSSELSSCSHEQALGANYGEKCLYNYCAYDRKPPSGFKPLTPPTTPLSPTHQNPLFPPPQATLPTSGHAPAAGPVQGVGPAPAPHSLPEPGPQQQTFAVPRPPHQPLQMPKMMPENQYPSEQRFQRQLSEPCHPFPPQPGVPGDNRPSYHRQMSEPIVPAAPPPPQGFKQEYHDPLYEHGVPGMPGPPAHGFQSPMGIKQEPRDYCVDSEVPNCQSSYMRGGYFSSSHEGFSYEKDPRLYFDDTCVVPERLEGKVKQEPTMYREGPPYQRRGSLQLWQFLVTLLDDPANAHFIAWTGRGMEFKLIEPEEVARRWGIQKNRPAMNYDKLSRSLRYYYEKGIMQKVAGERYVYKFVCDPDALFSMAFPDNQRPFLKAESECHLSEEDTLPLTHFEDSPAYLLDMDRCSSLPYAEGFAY
For assay [3], the target named is HSF1 (Homo sapiens, UniProt Q00613 1-529). The note with it: protein: recombinant; tags: N-terminal GST; chain copies: 3; dsDNA, one strand shown. Summed up:
as §1

The target in assay [4] is T2, SPIC (Homo sapiens, UniProt Q8N5J4 1-248).
T2 sequence: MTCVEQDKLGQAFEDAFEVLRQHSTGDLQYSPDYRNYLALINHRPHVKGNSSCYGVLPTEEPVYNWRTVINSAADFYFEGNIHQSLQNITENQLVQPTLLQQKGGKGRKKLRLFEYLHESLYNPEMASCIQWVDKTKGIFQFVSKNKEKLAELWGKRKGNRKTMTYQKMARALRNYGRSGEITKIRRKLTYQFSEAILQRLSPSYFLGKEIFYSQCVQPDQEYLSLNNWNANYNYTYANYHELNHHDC
The note with it: protein: recombinant; tags: N-terminal GST; dsDNA, one strand shown. Summed up:
as §1

The target in assay [5] is ELF4 (Homo sapiens, UniProt Q99607 1-663). The note with it: protein: recombinant; tags: N-terminal GST; dsDNA, one strand shown. Summed up: as §1
Sequence of ELF4 (Q99607 whole entry): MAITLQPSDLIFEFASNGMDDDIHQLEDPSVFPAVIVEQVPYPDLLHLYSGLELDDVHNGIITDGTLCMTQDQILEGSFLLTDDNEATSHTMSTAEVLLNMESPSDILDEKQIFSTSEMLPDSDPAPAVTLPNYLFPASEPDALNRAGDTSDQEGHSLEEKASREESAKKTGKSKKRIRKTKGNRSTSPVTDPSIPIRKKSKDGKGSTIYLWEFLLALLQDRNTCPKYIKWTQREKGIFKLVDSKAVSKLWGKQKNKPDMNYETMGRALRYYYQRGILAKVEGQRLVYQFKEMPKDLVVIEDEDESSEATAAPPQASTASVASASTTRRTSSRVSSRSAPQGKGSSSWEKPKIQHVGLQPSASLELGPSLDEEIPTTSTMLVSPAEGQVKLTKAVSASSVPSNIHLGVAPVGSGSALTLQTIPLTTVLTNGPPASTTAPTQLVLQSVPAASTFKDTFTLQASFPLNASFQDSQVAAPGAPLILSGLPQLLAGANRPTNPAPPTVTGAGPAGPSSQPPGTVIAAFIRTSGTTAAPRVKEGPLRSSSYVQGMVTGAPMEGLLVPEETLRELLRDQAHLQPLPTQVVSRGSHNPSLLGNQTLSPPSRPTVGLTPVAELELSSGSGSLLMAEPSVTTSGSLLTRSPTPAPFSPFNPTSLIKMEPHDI
Assay [6] deals with T3, ELK4 (Homo sapiens, UniProt P28324-2 1-405).
T3 sequence: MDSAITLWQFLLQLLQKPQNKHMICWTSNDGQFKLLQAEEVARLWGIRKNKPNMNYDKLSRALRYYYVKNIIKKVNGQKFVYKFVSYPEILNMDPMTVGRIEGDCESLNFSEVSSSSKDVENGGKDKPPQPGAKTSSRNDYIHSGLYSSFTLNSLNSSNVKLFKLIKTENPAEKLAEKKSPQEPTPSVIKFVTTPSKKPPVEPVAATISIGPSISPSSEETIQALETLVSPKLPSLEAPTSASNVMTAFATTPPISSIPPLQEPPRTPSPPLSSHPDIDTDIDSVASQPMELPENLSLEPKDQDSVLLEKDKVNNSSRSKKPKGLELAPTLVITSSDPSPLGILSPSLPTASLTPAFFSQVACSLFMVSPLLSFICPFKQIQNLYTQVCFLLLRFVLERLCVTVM
The note with it: protein: recombinant; tags: N-terminal GST; dsDNA, one strand shown. Summed up: as §1

The target of assay [7] is T4, ETV2 (Homo sapiens, UniProt O00321 1-342).
T4 sequence: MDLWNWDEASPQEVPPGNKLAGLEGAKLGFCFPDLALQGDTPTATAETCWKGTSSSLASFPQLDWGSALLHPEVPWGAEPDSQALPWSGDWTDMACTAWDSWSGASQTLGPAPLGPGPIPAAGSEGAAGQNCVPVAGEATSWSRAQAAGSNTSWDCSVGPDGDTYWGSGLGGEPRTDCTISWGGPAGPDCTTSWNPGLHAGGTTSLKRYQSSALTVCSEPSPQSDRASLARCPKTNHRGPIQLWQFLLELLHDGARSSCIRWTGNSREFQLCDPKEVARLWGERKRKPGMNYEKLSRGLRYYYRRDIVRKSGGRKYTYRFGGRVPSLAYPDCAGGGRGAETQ
The note with it: protein: recombinant; tags: N-terminal GST; dsDNA, one strand shown. In short, it runs like this: as §1

For assay [8], the target named is T5, ELF3 (Homo sapiens, UniProt P78545 1-371).
T5 sequence: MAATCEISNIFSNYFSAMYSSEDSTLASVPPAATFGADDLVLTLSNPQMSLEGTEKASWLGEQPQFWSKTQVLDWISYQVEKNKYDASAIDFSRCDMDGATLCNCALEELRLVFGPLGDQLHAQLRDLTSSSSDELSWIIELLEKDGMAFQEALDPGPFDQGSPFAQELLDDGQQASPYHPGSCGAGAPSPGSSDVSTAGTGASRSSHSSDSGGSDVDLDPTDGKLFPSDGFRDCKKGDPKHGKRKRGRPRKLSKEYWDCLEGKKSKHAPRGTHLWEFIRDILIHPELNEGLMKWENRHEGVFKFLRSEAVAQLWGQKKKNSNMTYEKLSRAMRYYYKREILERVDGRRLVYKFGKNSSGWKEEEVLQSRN
The note with it: protein: recombinant; tags: N-terminal GST; dsDNA, one strand shown. Summed up: as §1

For assay [9], the target named is CRX (Homo sapiens, UniProt O43186 1-299). The note with it: protein: recombinant; tags: N-terminal GST; dsDNA, one strand shown. In short, it runs like this: as §1
Sequence of CRX (O43186 whole entry): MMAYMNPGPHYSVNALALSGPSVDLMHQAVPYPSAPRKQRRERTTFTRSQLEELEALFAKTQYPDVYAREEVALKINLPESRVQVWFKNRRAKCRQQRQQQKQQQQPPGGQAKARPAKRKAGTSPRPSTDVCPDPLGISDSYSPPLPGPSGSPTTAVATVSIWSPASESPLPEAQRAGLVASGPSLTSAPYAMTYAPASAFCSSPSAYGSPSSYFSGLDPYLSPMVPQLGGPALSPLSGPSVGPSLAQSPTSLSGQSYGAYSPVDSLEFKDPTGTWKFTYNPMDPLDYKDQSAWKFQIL
The target of assay [10] is ETV1 (Homo sapiens, UniProt P50549 1-477). The note with it: protein: recombinant; tags: N-terminal GST; dsDNA, one strand shown. Summed up:
as §1

For assay [11], the target named is T6, ERF (Homo sapiens, UniProt P50548 1-548).
T6 sequence: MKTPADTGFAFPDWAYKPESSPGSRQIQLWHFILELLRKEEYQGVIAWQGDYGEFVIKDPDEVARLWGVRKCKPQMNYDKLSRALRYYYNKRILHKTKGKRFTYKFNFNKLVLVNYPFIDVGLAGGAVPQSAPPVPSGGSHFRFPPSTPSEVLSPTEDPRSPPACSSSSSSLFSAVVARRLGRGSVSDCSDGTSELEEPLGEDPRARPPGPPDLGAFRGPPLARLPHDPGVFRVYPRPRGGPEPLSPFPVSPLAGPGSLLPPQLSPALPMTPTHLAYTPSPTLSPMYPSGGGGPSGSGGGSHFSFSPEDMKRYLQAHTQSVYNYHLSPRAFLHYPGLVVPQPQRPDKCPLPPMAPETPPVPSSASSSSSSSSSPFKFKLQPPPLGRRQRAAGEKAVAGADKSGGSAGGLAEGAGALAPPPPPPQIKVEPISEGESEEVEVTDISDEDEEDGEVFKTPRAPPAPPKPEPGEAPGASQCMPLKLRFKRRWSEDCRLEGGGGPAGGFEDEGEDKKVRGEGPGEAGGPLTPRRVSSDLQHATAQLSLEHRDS
The note with it: protein: recombinant; tags: N-terminal GST; dsDNA, one strand shown. Summed up:
as §1

Assay [12] has as its target T7, ETV3L (Homo sapiens, UniProt Q6ZN32 1-361).
T7 sequence: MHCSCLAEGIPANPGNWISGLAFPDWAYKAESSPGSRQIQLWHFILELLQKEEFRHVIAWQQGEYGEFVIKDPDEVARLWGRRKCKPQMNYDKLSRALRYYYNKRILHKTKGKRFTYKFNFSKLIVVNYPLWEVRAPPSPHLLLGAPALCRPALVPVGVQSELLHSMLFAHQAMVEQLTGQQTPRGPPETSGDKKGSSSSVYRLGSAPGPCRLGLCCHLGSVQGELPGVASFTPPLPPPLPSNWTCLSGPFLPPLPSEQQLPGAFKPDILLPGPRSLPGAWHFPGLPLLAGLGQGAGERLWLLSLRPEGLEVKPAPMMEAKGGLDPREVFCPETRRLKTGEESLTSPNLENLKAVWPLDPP
The note with it: protein: recombinant; tags: N-terminal GST; dsDNA, one strand shown. In short, it runs like this: as §1

The target of assay [13] is T8, ETS2 (Homo sapiens, UniProt P15036 1-469).
T8 sequence: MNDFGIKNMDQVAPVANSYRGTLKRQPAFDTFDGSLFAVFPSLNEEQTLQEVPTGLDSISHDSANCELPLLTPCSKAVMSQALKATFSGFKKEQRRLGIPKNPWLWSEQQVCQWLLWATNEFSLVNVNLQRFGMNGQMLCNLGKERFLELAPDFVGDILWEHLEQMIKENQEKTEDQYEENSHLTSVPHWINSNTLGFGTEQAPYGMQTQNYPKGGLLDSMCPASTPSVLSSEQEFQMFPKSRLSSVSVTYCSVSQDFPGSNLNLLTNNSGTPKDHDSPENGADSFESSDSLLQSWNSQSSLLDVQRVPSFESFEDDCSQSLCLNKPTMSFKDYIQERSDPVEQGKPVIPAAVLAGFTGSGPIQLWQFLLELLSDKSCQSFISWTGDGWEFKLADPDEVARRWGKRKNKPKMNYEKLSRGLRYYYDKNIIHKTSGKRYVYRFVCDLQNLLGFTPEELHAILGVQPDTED
The note with it: protein: recombinant; tags: N-terminal GST; dsDNA, one strand shown. Summed up: as §1

Assay [14] addresses T9, SPDEF (Homo sapiens, UniProt O95238 1-335).
T9 sequence: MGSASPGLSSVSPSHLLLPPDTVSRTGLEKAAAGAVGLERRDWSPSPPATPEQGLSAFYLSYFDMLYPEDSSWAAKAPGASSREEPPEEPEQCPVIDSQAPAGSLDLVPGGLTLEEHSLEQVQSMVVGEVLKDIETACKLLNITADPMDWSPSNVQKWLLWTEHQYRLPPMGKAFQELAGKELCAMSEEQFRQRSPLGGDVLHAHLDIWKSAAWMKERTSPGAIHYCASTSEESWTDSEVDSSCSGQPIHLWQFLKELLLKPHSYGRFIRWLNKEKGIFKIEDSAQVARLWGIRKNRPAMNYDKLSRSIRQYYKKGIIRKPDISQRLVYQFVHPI
The note with it: protein: recombinant; tags: N-terminal GST; dsDNA, one strand shown. Summed up: as §1

In assay [15] the target is T10, ETV7 (Homo sapiens, UniProt Q9Y603 1-341).
T10 sequence: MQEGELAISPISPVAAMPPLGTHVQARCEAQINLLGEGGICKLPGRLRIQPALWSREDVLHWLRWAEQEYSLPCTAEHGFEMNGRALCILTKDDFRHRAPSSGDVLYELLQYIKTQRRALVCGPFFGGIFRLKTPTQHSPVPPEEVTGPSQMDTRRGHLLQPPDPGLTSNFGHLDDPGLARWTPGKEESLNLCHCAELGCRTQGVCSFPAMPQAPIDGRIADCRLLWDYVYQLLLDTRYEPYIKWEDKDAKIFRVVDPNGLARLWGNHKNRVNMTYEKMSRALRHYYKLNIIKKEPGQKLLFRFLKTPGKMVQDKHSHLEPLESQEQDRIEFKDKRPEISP
The note with it: protein: recombinant; tags: N-terminal GST; dsDNA, one strand shown. Summed up:
as §1

The target in assay [16] is T11, ELF5 (Homo sapiens, UniProt Q9UKW6-2 1-255).
T11 sequence: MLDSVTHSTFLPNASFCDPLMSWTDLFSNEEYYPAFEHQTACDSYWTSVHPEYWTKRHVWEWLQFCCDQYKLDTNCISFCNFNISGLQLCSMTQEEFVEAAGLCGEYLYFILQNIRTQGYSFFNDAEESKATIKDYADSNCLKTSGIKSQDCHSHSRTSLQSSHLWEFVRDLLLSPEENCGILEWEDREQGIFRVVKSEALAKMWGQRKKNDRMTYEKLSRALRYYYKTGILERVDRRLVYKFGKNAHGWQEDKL
The note with it: protein: recombinant; tags: N-terminal GST; dsDNA, one strand shown. In short, it runs like this: as §1

Assay [17] concerns the target T12, ETV3 (Homo sapiens, UniProt P41162-2 1-143).
T12 sequence: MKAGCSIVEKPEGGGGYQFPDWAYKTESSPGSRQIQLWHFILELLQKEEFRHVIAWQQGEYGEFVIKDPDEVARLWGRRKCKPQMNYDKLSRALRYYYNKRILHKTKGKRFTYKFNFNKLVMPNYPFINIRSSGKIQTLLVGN
The note with it: protein: recombinant; tags: N-terminal GST; dsDNA, one strand shown. Summed up:
as §1

In assay [18] the target is ETV6 (Homo sapiens, UniProt P41212 1-452). The note with it: protein: recombinant; tags: N-terminal GST; dsDNA, one strand shown. Summed up:
as §1

Sequence of ETV1 (P50549 whole entry): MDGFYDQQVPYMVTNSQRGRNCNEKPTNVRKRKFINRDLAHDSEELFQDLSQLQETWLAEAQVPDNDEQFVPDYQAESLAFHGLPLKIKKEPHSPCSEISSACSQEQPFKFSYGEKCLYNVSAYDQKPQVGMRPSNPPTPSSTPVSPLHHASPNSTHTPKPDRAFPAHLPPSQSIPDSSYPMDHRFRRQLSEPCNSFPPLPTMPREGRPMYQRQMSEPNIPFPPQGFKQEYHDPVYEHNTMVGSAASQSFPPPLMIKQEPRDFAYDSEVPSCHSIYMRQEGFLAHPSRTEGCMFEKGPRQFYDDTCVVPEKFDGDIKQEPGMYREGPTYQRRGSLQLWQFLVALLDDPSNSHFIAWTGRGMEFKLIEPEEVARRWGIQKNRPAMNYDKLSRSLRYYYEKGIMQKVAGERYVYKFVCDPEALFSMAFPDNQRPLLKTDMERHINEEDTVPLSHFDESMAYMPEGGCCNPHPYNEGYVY
Sequence of ETV6 (P41212 whole entry): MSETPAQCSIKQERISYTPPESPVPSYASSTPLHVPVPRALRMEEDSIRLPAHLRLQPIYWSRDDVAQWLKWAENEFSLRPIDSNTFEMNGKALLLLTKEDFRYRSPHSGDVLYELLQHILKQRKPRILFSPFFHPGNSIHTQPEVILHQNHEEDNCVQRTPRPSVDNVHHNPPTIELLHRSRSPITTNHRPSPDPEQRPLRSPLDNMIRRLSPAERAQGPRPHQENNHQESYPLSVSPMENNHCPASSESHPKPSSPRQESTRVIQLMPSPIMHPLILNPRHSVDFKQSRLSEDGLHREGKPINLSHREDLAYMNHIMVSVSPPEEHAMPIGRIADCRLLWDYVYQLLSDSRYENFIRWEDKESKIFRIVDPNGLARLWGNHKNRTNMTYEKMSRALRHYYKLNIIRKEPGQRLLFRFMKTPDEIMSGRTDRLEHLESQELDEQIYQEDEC
Sequence of HSF1 (Q00613 whole entry): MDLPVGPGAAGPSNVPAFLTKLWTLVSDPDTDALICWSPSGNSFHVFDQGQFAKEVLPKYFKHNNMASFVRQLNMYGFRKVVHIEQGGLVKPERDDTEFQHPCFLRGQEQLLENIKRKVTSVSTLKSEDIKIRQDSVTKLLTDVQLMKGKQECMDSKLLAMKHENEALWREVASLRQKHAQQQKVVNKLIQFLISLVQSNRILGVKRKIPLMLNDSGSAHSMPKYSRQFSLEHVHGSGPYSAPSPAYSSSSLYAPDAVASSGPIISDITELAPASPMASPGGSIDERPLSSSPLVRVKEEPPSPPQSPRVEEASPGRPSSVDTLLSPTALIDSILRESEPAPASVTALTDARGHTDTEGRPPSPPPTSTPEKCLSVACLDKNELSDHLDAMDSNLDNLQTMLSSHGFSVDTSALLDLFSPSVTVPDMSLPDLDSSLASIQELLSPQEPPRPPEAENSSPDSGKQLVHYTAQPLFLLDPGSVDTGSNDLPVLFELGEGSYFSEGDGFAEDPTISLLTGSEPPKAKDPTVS

ACCCTT: the binding signal in assay [1] is 1.21 fold enrichment (6-mer frequency, TF over GST control); in assay [2], 1.25 fold enrichment (6-mer frequency, TF over GST control); in assay [3] it was 1.09 fold enrichment (6-mer frequency, TF over GST control); in [4] it was 1.02 fold enrichment (6-mer frequency, TF over GST control); in assay [5], 1.26 fold enrichment (6-mer frequency, TF over GST control); in [6] it was 1.08 fold enrichment (6-mer frequency, TF over GST control). The binding signal in [7] is 1.33 fold enrichment (6-mer frequency, TF over GST control); in assay [8], 1.23 fold enrichment (6-mer frequency, TF over GST control); in [9], 1.15 fold enrichment (6-mer frequency, TF over GST control); in assay [10] it was 1.18 fold enrichment (6-mer frequency, TF over GST control); in assay [11], 1.2 fold enrichment (6-mer frequency, TF over GST control); in assay [12], 1.21 fold enrichment (6-mer frequency, TF over GST control). The binding signal in assay [13] is 1.1 fold enrichment (6-mer frequency, TF over GST control); in assay [14] it was 1.2 fold enrichment (6-mer frequency, TF over GST control); in [15], 1.1 fold enrichment (6-mer frequency, TF over GST control); in assay [16], 1.19 fold enrichment (6-mer frequency, TF over GST control); in assay [17], 1.19 fold enrichment (6-mer frequency, TF over GST control); in assay [18] it was 1.15 fold enrichment (6-mer frequency, TF over GST control).

The values above are taken from paper PMC7862700, “An all-to-all approach to the identification of sequence-specific readers for epigenetic DNA modifications on cytosine”.
